From PubChem
Rows were chosen to be rich in hits. Some 1.1% of all compounds tested hit in one or more screens of this group.
RXFP1 antagonist: RXFP1 (human) relaxin receptor antagonism. Q9HBX9. HEK293-RXFP1, relaxin-stimulated cAMP HTRF, 30 min; stronger effect = lower value. activity change, negative = inhibition, % at 57.5 µM. actives 0.59% (n = 350,000);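 active = activity change of -60% or lower, but not beyond a set lower limit; inconclusive = change between -60% and -40%, or beyond the set limit; inactive = change above -40%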; note: % is set by controls: 0 for no effect and ±100 for the full control effect
Target sequence (Q9HBX9 whole entry, looked up): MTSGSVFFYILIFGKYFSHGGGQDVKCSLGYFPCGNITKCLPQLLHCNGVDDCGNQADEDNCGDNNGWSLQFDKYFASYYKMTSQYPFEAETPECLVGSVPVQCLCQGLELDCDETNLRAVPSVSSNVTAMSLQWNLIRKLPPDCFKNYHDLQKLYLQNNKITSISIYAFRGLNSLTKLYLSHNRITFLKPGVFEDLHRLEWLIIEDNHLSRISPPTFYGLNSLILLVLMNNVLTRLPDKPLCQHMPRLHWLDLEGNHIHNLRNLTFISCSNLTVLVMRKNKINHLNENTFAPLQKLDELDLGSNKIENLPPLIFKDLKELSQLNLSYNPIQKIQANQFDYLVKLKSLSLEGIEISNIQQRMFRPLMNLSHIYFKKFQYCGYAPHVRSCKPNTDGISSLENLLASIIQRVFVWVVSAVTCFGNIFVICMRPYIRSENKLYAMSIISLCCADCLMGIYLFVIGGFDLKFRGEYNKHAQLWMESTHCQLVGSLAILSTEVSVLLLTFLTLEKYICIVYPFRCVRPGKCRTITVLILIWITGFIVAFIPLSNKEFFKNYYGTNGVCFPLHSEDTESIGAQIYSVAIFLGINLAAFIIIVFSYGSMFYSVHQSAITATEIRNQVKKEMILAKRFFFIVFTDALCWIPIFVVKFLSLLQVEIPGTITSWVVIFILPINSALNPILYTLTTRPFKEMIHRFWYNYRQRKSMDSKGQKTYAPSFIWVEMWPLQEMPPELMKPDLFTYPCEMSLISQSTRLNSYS
TRPV1 PAM: human TRPV1 potentiation. Q8NER1. AID 540277. potentiation, % at 8.33 µM. actives 0.02% (n = 320,000). TRPV1-expressing cells, Fluo-8 calcium influx, capsaicin EC20 potentiation; in the data active = potentiation above about 80%; inconclusive = between about 30% and that limit; note: 0% is about no effect
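Cells expressing TRPV1 were dye-loaded with Fluo-8 and read kinetically: 10 s baseline, 3 min after compound (agonist portion), then 2 min after EC20 capsaicin (allosteric enhancer portion). Calcium-bound dye fluorescence at 480/520 nm.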
gsp antagonist: antagonists of gsp mutant (McCune-Albright syndrome); Potency, µM (series often up to 76.9 µM), for the others: at the highest dose activity change, negative = inhibition, usual class: inhibitors; actives 0.4% (n = 340,000); AID 624288; gsp-mutant cells, cAMP HTRF, 30 min; calls by dose curve; cell line not stated here;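 note: intracellular cAMP measured with PDE inhibitor Ro 20-1724 present during compound exposure; potency is the fitted concentration of half-maximal effect; % is set by controls: 0 for no effect and ±100 for the full control effect; nearly all actives have a fitted effect of over 65% in size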
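G418-selected cells were plated in DMEM/10% FBS for 16-24 h at 37C, then treated with compounds plus the PDE inhibitor […] (300 uM solution added) for 30 min at 37C. Intracellular cAMP was measured by HTRF after 30 min lysis at room temperature.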
RXFP1 agonist: activates the human relaxin receptor RXFP1; Q9HBX9; HEK293T-RXFP1 cAMP TR-FRET, 30 min; response scale: percent of porcine relaxin response, buffer zero; Potency, µM (highest dose often 57.5 µM), for the others: top-dose activation, actives largely listed as activators; actives 0.3% (n = 370,000); active = well fitted activation curve with a large enough effect; inconclusive = small, poorly fitted or top-dose-only effect; note: potency is the fitted concentration of half-maximal effect; % is set by controls: 0 for no effect and ±100 for the full control effect; nearly all actives have a fitted effect of over 60% in size
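Agonist response is measured as cAMP accumulation in an RXFP1-transfected HEK293T line under PDE4 inhibition. Values are scaled between buffer-only and 29 nM porcine relaxin, and EC50s come from standard Hill equation fits.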
TRPV1 agonist: human TRPV1 agonism. Q8NER1. TRPV1-expressing cells, Fluo-8 calcium influx, agonist mode. activation, % at 8.33 µM. actives 0.19% (n = 320,000); in the data active = activation above about 80%; inconclusive = between about 30% and that limit; note: 0% is about no effect
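Cells expressing TRPV1 were dye-loaded with Fluo-8 and read kinetically: 10 s baseline, 3 min after compound (agonist portion), then 2 min after EC20 capsaicin (allosteric enhancer portion). Calcium-bound dye fluorescence at 480/520 nm.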
gsp agonist: gsp mutant agonism; gsp mutant cells, cAMP HTRF, 30 min; Potency, µM (doses to about 76.9 µM), for inactives: top-dose activation (cAMP increase), usual class: activators; AID 624287; actives 0.13% (n = 340,000); active = well fitted activation curve with a large enough effect; inconclusive = small, poorly fitted or top-dose-only effect, or another doubt; inactive = no such curve, though single readings can be large or run the other way; cell line not stated here;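 note: phosphodiesterase inhibitor Ro 20-1724 added with compounds to block cAMP breakdown; potency is the fitted concentration of half-maximal effect; nearly all actives have a fitted effect of over 60% in size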
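Cells in DMEM/10% FBS with G418 were pretreated with compounds in DMSO plus […] (300 uM stock) for 30 min at 37C. cAMP was measured by HTRF (cAMP-d2 plus anti-cAMP antibody-K) after 30 min at room temperature.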
* marks the source's active call; other numbers are inactive results; [ ] = another dose, or the depositor's remark.

Results for CCOC(=O)CC1C(=O)NCCN1c1nc2ccc(C)cn2c(=O)c1/C=C1\SC(=S)N(C(C)CC)C1=O (stereo not given) ?
TRPV1 PAM: -5; RXFP1 agonist: -4%; TRPV1 agonist: 139*

How did N#CC(C#N)=C1C=CC=CN1/C(=C\c1ccccc1Cl)C(=O)c1ccccc1 do in these assays?
RXFP1 antagonist: -82*; TRPV1 PAM: 14; gsp antagonist: 10%; RXFP1 agonist: -1%; TRPV1 agonist: 10; gsp agonist: 4%

Results for Cc1cccc(C(=O)NNC(=O)c2c(-c3ccccc3Cl)noc2C)c1O ?
RXFP1 antagonist: -13; TRPV1 PAM: 1; gsp antagonist: -15%; RXFP1 agonist: -1%; TRPV1 agonist: 2; gsp agonist: 17%

What do the screens show for `Cc1ccc2c(C)c(C(=O)NCCN3CCCC(O)C3)oc2c1C` (stereo not given)?
RXFP1 antagonist: -112*; TRPV1 PAM: inconclusive; gsp antagonist: 5%; RXFP1 agonist: 2%; TRPV1 agonist: 4; gsp agonist: -11%

Results for COc1cc(NC(=O)CCc2nnc3ccc(N4CCN(c5cccc(OC)c5)CC4)nn23)cc(OC)c1 ?
RXFP1 antagonist: 4; TRPV1 PAM: 17; gsp antagonist: 10%; RXFP1 agonist: 16µM*; TRPV1 agonist: 0; gsp agonist: inconclusive

Results for COc1ccc([C@H]2CC(=O)C=C(c3ccc(CNC(=O)OC(C)(C)C)cc3)C2)cc1 ?
TRPV1 PAM: -3; gsp antagonist: 35µM*; RXFP1 agonist: 0%; TRPV1 agonist: -1; gsp agonist: 10%

Results for Cc1nn(Cc2noc(C(=O)NCc3cccc(F)c3)n2)c(C)c1Br ?
RXFP1 agonist: 0%

How did COc1ccccc1NC(=O)CSc1nc(=O)n2cc(C)ccc2n1 do in these assays?
RXFP1 antagonist: 3; TRPV1 PAM: -14; gsp antagonist: 15%; RXFP1 agonist: 23%; TRPV1 agonist: 1; gsp agonist: 18µM*

How did COc1cc(/C=C(\C#N)c2nc3ccc(C)cc3[nH]2)c([N+](=O)[O-])cc1OC do in these assays?
RXFP1 antagonist: 15; TRPV1 PAM: 16; gsp antagonist: 25%; RXFP1 agonist: 2%; TRPV1 agonist: -5; gsp agonist: -12%

How did N#CC(=C=[N-])C1=C(C#N)C(c2ccccc2F)C([n+]2ccccc2)C(O)(C2CC2)N1 (stereo not given) do in these assays?
RXFP1 antagonist: 33; TRPV1 PAM: -2; gsp antagonist: 7%; RXFP1 agonist: 25µM*; TRPV1 agonist: 0; gsp agonist: 18%

How did CN(C)CCNc1ccc2nnn3c4ccc(O)cc4c(=O)c1c23 do in these assays?
RXFP1 antagonist: 6; gsp antagonist: -3%; gsp agonist: inconclusive

How did CC(C)(C)c1ccc(Cc2n[nH]c(=S)[nH]c2=O)cc1 do in these assays?
RXFP1 antagonist: -23; TRPV1 PAM: -5; gsp antagonist: 0%; RXFP1 agonist: -2%; TRPV1 agonist: 5; gsp agonist: -35%

What do the screens show for `O=[N+]([O-])c1ccc(C=NNC(=S)Nc2ccc(F)cc2)cc1`?
RXFP1 antagonist: -21; gsp antagonist: 0%; gsp agonist: -36%

What do the screens show for `Cc1cn(S(=O)(=O)c2ccc(Br)c3ccccc23)cn1`?
TRPV1 PAM: -7; RXFP1 agonist: 22µM*; TRPV1 agonist: 23

Results for O=C(CCCc1cccs1)Nc1nccs1 ?
RXFP1 antagonist: 12; TRPV1 PAM: 5; gsp antagonist: 14%; RXFP1 agonist: 1%; TRPV1 agonist: 8; gsp agonist: -5%

How did Cc1cc(C)n2nc(SCC(=O)N3CCN(c4ccccc4)CC3)nc2n1 do in these assays?
RXFP1 antagonist: -2; gsp antagonist: -1%; gsp agonist: 27%

How did COc1ccc(N2CCN(C(=O)CCCn3c(=S)[nH]c4cc5c(cc4c3=O)OCO5)CC2)cc1 do in these assays?
RXFP1 antagonist: -69*; TRPV1 PAM: -4; gsp antagonist: -11%; RXFP1 agonist: 0%; TRPV1 agonist: -2; gsp agonist: inconclusive

Results for Cc1ccc(CNC(=O)C2CCCN(S(=O)(=O)c3ccc4c(ccn4C)c3)C2)cc1 (stereo not given) ?
RXFP1 antagonist: -4; RXFP1 agonist: 3%

Results for Cc1ccc(N=C2NC(=O)/C(=C\c3ccco3)S2)cc1 ?
RXFP1 antagonist: -16; TRPV1 PAM: 4; gsp antagonist: -5%; RXFP1 agonist: -1%; TRPV1 agonist: 12; gsp agonist: -21%

Results for O=C(COC(=O)c1ccc(O)cc1O)Nc1cc(-c2ccccc2)nn1-c1ccccc1 ?
RXFP1 antagonist: -73*; TRPV1 PAM: -4; gsp antagonist: 35µM*; RXFP1 agonist: -1%; TRPV1 agonist: 3; gsp agonist: -10%[15.4 µM]

How did O=C(Nc1nc(-c2ccco2)c(-c2ccco2)s1)C1CCC1 do in these assays?
RXFP1 antagonist: -61*; TRPV1 PAM: -24; gsp antagonist: -10%; RXFP1 agonist: 0%; TRPV1 agonist: inconclusive; gsp agonist: -28%

What do the screens show for `O=C(NCc1ccco1)c1ccc2c(c1)N(Cc1ccc(F)cc1)C(=O)c1ccccc1S2=O` (stereo not given)?
RXFP1 agonist: -1%

What do the screens show for `CC1CCN(S(=O)(=O)c2ccc3c(c2)N(C)C(=O)CC(=O)N3C)CC1`?
RXFP1 antagonist: -21; TRPV1 PAM: -8; gsp antagonist: 7%; RXFP1 agonist: 5%; TRPV1 agonist: 2; gsp agonist: inconclusive

Results for COc1ccc(-c2csc(N(CCCN(C)C)C(=O)c3ccccc3C)n2)cc1 ?
RXFP1 antagonist: -62*; TRPV1 PAM: 6; gsp antagonist: 32%; RXFP1 agonist: 0%; TRPV1 agonist: 0; gsp agonist: 10%

How did CCOC(=O)c1c(Oc2ccc(OC)cc2)nnc(-c2ccccc2)c1-c1ccccc1 do in these assays?
RXFP1 antagonist: -19; RXFP1 agonist: 3%

What do the screens show for `Cc1ccc(NC2CCCN(C(=O)c3ccc(F)cc3)C2)cc1C` (stereo not given)?
RXFP1 antagonist: -8; TRPV1 PAM: -19; gsp antagonist: -11%; RXFP1 agonist: -2%; TRPV1 agonist: inconclusive; gsp agonist: inconclusive

How did CC(=O)N1c2ccc(S(=O)(=O)N3CCC(C(=O)Nc4ccc(F)cc4)CC3)cc2CC1C (stereo not given) do in these assays?
RXFP1 antagonist: -12; TRPV1 PAM: 3; gsp antagonist: 10µM*; RXFP1 agonist: -2%; TRPV1 agonist: 3; gsp agonist: 8%

What do the screens show for `Cc1ccc(-n2nnnc2C(Cl)c2nnnn2-c2ccc(C)cc2)cc1`?
RXFP1 antagonist: -63*; TRPV1 PAM: -12; gsp antagonist: 10%; RXFP1 agonist: 0%; TRPV1 agonist: 8; gsp agonist: -35%

What do the screens show for `Cc1ccc(N(Cc2cccs2)C(=O)c2ccccc2)cc1`?
RXFP1 agonist: -1%
